# From PubChem
# This is a sample that favours compounds with a hit; in the whole collection about 0.24% have one here.
# NPYLR7 agonist: mosquito NPYLR7 agonism; AID 1259423; HEK293T NPYLR7/Galpha15, GCaMP6s calcium fluorescence; activation, % at 10 µM; 270,000 compounds, 0.15% hits; in the data active = activation above about 40%;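 note: 0% = vehicle and 100% = reference agonist at the receptor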
# hcGAS inh: human cGAS inhibition | recombinant h-cGAS, ATP depletion, Kinase-Glo luminescence | 290,000 compounds, 0.081% hits | inhibition, % at 12.5 µM | Q8N884;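 note: 0% = vehicle reaction and 100% = reaction without DNA for no activity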
# Target sequence (Q8N884 whole entry, looked up): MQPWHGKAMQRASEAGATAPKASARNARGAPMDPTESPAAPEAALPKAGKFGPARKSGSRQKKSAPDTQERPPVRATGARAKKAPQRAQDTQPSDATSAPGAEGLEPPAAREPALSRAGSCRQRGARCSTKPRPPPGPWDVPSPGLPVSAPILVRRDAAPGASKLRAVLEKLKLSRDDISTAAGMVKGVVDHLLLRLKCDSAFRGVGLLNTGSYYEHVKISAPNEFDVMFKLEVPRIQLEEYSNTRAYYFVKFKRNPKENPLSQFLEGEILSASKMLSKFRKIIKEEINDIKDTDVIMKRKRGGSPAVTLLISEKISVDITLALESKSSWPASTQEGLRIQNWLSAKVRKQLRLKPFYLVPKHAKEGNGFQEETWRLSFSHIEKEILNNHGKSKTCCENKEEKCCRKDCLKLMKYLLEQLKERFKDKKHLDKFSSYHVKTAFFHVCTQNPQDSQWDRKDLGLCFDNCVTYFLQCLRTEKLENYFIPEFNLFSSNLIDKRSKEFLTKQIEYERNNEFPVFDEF
# mcGAS lum: inhibitors of mouse cGAS | Q8C6L5 | recombinant cGAS, Kinase-Glo ATP depletion luminescence | inhibition, % at 12.5 µM | 160,000 compounds, 0.15% hits;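 note: 0% = negative control wells and 100% = reference inhibitor with no enzyme activity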
# An asterisk follows results filed as active; x = no result shown; ! = a repeat was not active. Cut-off read from the data, not from the text of the source, unless noted: active = inhibition above about 40%; inactive = the rest.
SMILES,NPYLR7 agonist,hcGAS inh,mcGAS lum
N#CC1C(=N)SC(=N)C(C#N)C1c1cc(Br)ccc1F (stereo not drawn),3.7,16.0,57.4*
C#CCN1C(=O)SC(=Cc2ccc(N3CCCCC3)o2)C1=O,121.9*,-7.5,-3.3
S=c1n(CN2CCCC2c2ccccc2)cc2ccccn12 (stereo not drawn),12.6,54.9*,x
O=[N+]([O-])c1ccc(-n2nc3ccc4nonc4c3n2)cc1,80.9*,-3.8,-6.5
COc1cccc(C2=NC(=Cc3cc(Br)ccc3OC)C(=O)O2)c1,-5.2,1.6,x
O=C(/C=C/c1ccc(O)cc1)c1ccc(O)cc1O,1.9,-9.6,14.1
c1ccn2c(Sc3ncnc4sc5c(c34)CCCC5)nnc2c1,3.8,-0.3,x
CC(=O)[C@]1(O)Cc2c(O)c3c(c(O)c2[C@@H](O[C@H]2C[C@H](N)[C@H](O)[C@H](C)O2)C1)C(=O)c1ccccc1C3=O,99.7*,68.6*,96.1*
Cc1nc2cc(C(F)(F)F)ccc2n1C1CCN(C(=O)/C=C/c2ccccc2F)CC1,-7.3,-4.9,-6.7
CCCCCn1c(=O)c2c(nc3n2CCN3c2ccccc2)n(C)c1=O,4.3,-5.0,x
CCN(CC)C(=O)COc1coc(CN2CCc3ccccc3C2)cc1=O,3.4,-6.3,-8.1
COc1cc(/C=N\NC(=O)C(C)Sc2nc3ccccc3s2)ccc1OCc1ccccc1 (stereo not drawn),6.5,-2.2,-1.9
COc1ccc(S(=O)(=O)NCC2CCCN(C(=O)C3CCOCC3)C2)cc1 (stereo not drawn),-1.4,-2.2,-4.2
CC(=O)NN1C(=O)/C(=C\c2ccc(O)cc2)SC1=S,81.0*,-7.7,-8.4
COc1cc(C)ccc1Oc1cc(N2CCN(C(=O)c3cccc(Cl)c3)CC2)ncn1,-8.3,-9.3,-7.4
Oc1ccccc1C1=NNC2(CC3CC2C2CCCC32)S1 (stereo not drawn),-7.7,78.1*,x
O=C(CCn1c(Cc2c(Cl)cccc2Cl)nc2ccccc21)NCCN1CCCC1,x,45.5*,-0.4
O=C1NC(=S)SC1=Cc1cc(Cl)c2c(c1)OCO2,2.7,13.8,37.6
O=c1cc(C(F)(F)F)c2ccc(O)cc2o1,57.3*,-10.1,-4.0
O=C(C1COc2ccccc2C1)N(Cc1ccco1)C1CC1 (stereo not drawn),-0.8,-7.3,x
N#CC1C(=N)SC2C(=O)N(c3ccc(F)cc3)C(=O)C2C1c1ccco1 (stereo not drawn),-3.0,-3.4,x
COc1ccc(/C=C\C(=O)Nc2cc(=O)n(C)c(=O)n2C)cc1OC,10.0,-11.1,-7.2
c1csc(-c2cnc3ccc(-c4ccncc4)nn23)c1,7.7,2.0,5.5
COc1cccc(CN(Cc2ccc(F)cc2)CC(O)COc2ccccc2)c1 (stereo not drawn),38.8,-4.2,76.3*
COc1ccccc1-c1cc(C(=O)NCCCN2CCOCC2)n2nc(-c3ccccc3)cc2n1,x,-5.1,-8.3
SMILES,NPYLR7 agonist,hcGAS inh,mcGAS lum
COc1cc(OC)cc(C(=O)N2CCN(c3nc4nccc(-c5ccc6c(c5)OCO6)n4n3)CC2)c1,-4.4,-5.9,-10.1
CCOC(=O)c1cc(-c2ccc(N3CCN(C(=O)c4cc(C)oc4C)CC3)cc2)n(-c2ccccc2Cl)n1,25.7,-5.0,-7.1
COC(=O)c1ccc(-c2noc(CN3CCC(c4nc5ccccc5o4)CC3)n2)cc1,-4.1,-5.1,-4.4
COc1ccccc1N1CCN(c2ccc(NC(=O)CC(C)C)cc2C(=O)N2CCCCC2)CC1,-4.5,-3.3,-3.8
CC(C)(C)NC(=O)Cn1nc(-c2ccccc2)c2sc(N3CCCC3)nc2c1=O,-2.1,-10.5,-8.5
COc1cc(CNc2nn[nH]n2)cc(Br)c1OCc1ccccc1Cl,-11.3,-1.7,x
CCCc1nc(C(=O)NCc2nc3ccccc3c(=O)[nH]2)cs1,-0.8,-0.2,-3.9
O=C(c1ccc(Cl)cc1Cl)N1CCN(c2cc(Oc3ccc(F)c(Cl)c3)ncn2)CC1,-0.1,-1.1,-2.4
CN(Cc1ccccc1)C1=CC2=CC(=C(C#N)C#N)CCC2CC1 (stereo not drawn),117.8*,-2.9,x
COc1c(C)cc(-c2cccc(N)n2)cc1C,-0.3,0.7,x
Cc1ccc(-c2cc(C(=O)N3CCC(Cc4ccccc4)CC3)n(-c3ccc(Cl)cc3)n2)cc1C,-1.4,-2.0,0.7
CCN(CC)CC(=O)N1N=C(c2ccc(Cl)cc2)CC1c1ccco1 (stereo not drawn),-2.4,4.6,-3.1
Cc1cc(=S)n2c([nH]c3ccccc32)c1C#N,-8.2,40.5*,x
COc1ccc(CNC(=O)c2sc(=O)n(Cc3ccc4c(c3)OCO4)c2C)cc1,12.5,-6.1,x
O=C(CCl)N1N=C(c2ccc(Cl)cc2)CC1c1ccco1 (stereo not drawn),-5.2,-7.3,52.3*
COc1cccc(-c2nn(-c3ccccc3)cc2CN(Cc2c(C)nn(C)c2C)C2CC2)c1,11.1,-9.6,-9.2
Cc1cc(C#N)ccc1S(=O)(=O)Nc1c(C)nn(C)c1Oc1cccnc1,6.1,-6.9,-15.8
C#CCOCC(O)CN(Cc1ccccc1C)C1CC1 (stereo not drawn),15.7,-4.2,-1.8
CSc1nnc2c(n1)OC(c1ccc(OC(=O)c3ccc(Br)cc3)cc1)Nc1ccccc1-2 (stereo not drawn),45.6*,-3.3,-4.6
CC(=O)Cn1c(CN2CCN(c3ccc(F)cc3)CC2)nc2c1c(=O)[nH]c(=O)n2C,-9.5,9.4,x
COc1ccc(/C=C2N=C(/C=C/c3ccccc3)OC/2=O)cc1OC(C)=O,6.3,-4.7,-4.7
COC(=O)c1sccc1NC(=O)C=Cc1cc(OC)ccc1OC,-11.4,5.9,-0.4
CC(C)CN1C(=O)SC(Nc2ccccc2)C1=O (stereo not drawn),15.7,-7.7,-4.6
CCOC(=O)c1sc(NC(=O)CSc2nnc3ccccn23)c(C(=O)OCC)c1C,-1.7,-6.2,-3.0
Cc1c(C#N)sc(NC(=O)CCl)c1C#N,2.3,6.9,44.6*
SMILES,NPYLR7 agonist,hcGAS inh,mcGAS lum
CCCCOC(=O)c1ccc(NC(=O)c2cc(=O)c(OC)co2)cc1,7.4,-9.6,x
Cc1ccc(S(=O)(=O)Nc2c(C)cccc2C(C)C)cc1,0.9,-2.5,x
CC1CCCCC1OCCNC(=O)C1(c2ccc(F)cc2)CCC1 (stereo not drawn),54.7*,-2.8,x
CCC(=O)N(C)c1nnc(C23CC4CC(CC(C4)C2)C3)s1,2.7,-3.6,-2.4
CCOC(=O)c1ccc2c(c1)nc(SCc1cccc(Cl)c1)n2Cc1ccc(C(F)(F)F)cc1,19.6,-1.0,-4.1
CC(=O)c1ccc(N2CCN(C(=O)c3ccc(NC(=O)CSc4nncn4C)cc3)CC2)cc1,5.0,-1.0,-6.7
Cc1occc1-c1nnc(SCC(=O)N(C)Cc2ccsc2)n1C,0.3,-7.2,x
N#CC1C(=N)Oc2cc(N)ccc2C1c1ccc(Cl)cc1Cl (stereo not drawn),5.6,-7.4,x
CN1CCC(=C2c3ccccc3C=Cc3ccccc32)CC1,-4.5,-1.1,-4.2
COc1ccc(C)cc1-n1c(SCC(=O)O)nnc1-c1cc(C)nn1C,8.0,44.2*,-8.8
CN(C)c1ccc(/C=C2/C(=O)NC(=O)N(Cc3ccccc3)C2=O)cc1,4.9,11.0,-3.1
